Data on three compounds can be found in PubChem BioAssay (EPA / NIEHS).

Where “and” joins values, the source holds several entries; their conditions need not be identical. Equal values may be shown once. Some structures have more than one record in an assay (separate samples or runs), and their calls can disagree. Calls of active or inactive are those of the source. The calls were made as follows: active = hit-call score of the fitted dose curve at least 0.9, where 1 is the maximum; inactive = score below 0.9.

Test [1] in a line: ATG_CRE_CIS: Attagene CIS-FACTORIAL HepG2 Assay for human cAMP Responsive Element (CRE) binding protein 3 (AID 2282926). Conditions: HepG2 CRE cis-reporter, Attagene multiplexed mRNA; actives raise or lower the signal. The method in brief: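 Transfected HepG2 were treated for 24 hours, then RNA was extracted and reporter cDNA amplified with sequence-specific primers. Labelled fragments were separated by capillary electrophoresis, and the CRE signal was fitted bidirectionally with DMSO as baseline.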

The target of test [2] is CCAAT/enhancer-binding protein beta (Homo sapiens) (UniProt P17676). Put plainly: ATG_C_EBP_CIS: Attagene CIS-FACTORIAL HepG2 Assay for human CCAAT/Enhancer Binding Protein (C/EBP) beta (AID 2282927). Conditions: HepG2 Attagene cis-factorial transcription factor reporter; actives raise or lower the signal. In outline:
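Following a 24 h incubation with test chemical, transfected HepG2 cells yielded RNA whose reporter transcripts were quantified by RT-PCR and fluorescent capillary electrophoresis, with DMSO serving as baseline for bidirectional fitting.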

Test [3] in a line: ATG_CMV_CIS: Attagene CIS-FACTORIAL HepG2 Assay for human CMV (Internal Marker) (AID 2282928).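 Also: endpoint acts as a background internal control marker rather than a target.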 Conditions: HepG2 CMV promoter reporter, transcription factor profiling; actives raise or lower the signal. In outline: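 After transient transfection of HepG2 with reporter transcription units driven by cis-regulatory promoters, cells receive test chemical for 24 h. Labeled reporter amplicons, digested with HpaI, are sized and quantified by capillary electrophoresis against DMSO.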

Test [4] is described as follows: ATG_DR4_LXR_CIS: Attagene CIS-FACTORIAL HepG2 Assay for human Liver X Receptor (LXR), DR4 submotif (AID 2282929). Conditions: HepG2 Attagene DR4 cis-reporter, mRNA transcription; actives raise or lower the signal. The method in brief: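 Measures endogenous transcription factor activity via a DR4-driven reporter transcript in human HepG2 cells. Compounds incubated 24 h; mRNA quantified by RT-PCR and capillary electrophoresis, analysed as gain or loss of signal versus DMSO.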

The target in test [5] is Aryl hydrocarbon receptor (Homo sapiens) (UniProt P35869). Put plainly: ATG_Ahr_CIS: Attagene CIS-FACTORIAL HepG2 Assay for human Aryl Hydrocarbon Receptor (Ahr) (AID 2282930). Conditions: HepG2 AhR cis-factorial reporter transcription; actives raise or lower the signal. The method in brief: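 Values derive from bidirectional fitting against DMSO negative control. Underlying signal: cis-element reporter mRNA in transiently transfected HepG2, harvested 24 h post-dose and measured by RT-PCR plus capillary electrophoresis.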
Aryl hydrocarbon receptor (Homo sapiens), sequence (P35869 whole entry, looked up): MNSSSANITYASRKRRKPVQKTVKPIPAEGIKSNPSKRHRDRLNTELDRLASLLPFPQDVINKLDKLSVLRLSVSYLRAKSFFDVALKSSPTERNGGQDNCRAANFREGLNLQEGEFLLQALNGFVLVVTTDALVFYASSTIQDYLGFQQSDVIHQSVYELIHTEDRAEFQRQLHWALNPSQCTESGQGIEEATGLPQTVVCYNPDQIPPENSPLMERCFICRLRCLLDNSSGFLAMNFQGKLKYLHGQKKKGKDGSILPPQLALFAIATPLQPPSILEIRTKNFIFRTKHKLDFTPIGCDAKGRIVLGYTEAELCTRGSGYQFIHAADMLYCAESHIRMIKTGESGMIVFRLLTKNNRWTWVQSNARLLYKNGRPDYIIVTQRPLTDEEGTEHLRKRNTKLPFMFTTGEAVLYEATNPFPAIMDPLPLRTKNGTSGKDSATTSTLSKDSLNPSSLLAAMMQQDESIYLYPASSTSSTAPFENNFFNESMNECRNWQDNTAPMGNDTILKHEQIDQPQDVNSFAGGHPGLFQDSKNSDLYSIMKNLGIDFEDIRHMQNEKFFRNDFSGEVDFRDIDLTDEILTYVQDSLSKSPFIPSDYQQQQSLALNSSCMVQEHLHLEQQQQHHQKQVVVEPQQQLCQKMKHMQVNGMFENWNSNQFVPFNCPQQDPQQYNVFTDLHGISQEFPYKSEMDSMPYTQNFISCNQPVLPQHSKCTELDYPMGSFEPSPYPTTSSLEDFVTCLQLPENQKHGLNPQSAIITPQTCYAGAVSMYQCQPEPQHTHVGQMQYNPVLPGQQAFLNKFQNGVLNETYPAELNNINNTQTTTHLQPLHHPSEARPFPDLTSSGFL

Test [6] is described as follows: ATG_AP_1_CIS: Attagene CIS-FACTORIAL HepG2 Assay for human Activator Protein 1 (AP-1) (AID 2282931). Conditions: HepG2 Attagene cis-factorial AP-1 reporter mRNA; actives raise or lower the signal. In outline:
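Bidirectional concentration-response fitting against DMSO controls. Underlying signal: reporter mRNA from cis-promoter constructs in transiently transfected HepG2, measured after 24 h by RT-PCR and capillary electrophoresis.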

Test [7] can be described thus: ATG_AP_2_CIS: Attagene CIS-FACTORIAL HepG2 Assay for human Activator Protein 2 (AP-2) (AID 2282932). Conditions: HepG2 AP-2 cis-reporter, Attagene transcription factor profiling; actives raise or lower the signal. In outline: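 HepG2 cells were transiently transfected with multiple cis-promoter reporter transcription units and dosed for 24 h. Reporter mRNA was measured by RT-PCR with capillary electrophoresis fluorescence; bidirectional fits relative to DMSO baseline.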

Test [8] in a line: ATG_BRE_CIS: Attagene CIS-FACTORIAL HepG2 Assay for human Bone Morphogenetic Protein (BMP) Response Element (BRE) (AID 2282933). Conditions: HepG2 BMP response element reporter, Attagene transcription factor profiling; actives raise or lower the signal. In outline: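 After a 24 h chemical treatment, transiently transfected HepG2 cells were lysed for RNA; reporter transcripts were quantified by fluorescent RT-PCR and capillary electrophoresis, normalised to DMSO.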

Test [9] addresses Retinoic acid receptor alpha (Homo sapiens) (UniProt P10276). Briefly: ATG_DR5_RAR_CIS: Attagene CIS-FACTORIAL HepG2 Assay for human Retinoic Acid Receptor Alpha (RARE), DR5 submotif (AID 2282934). Conditions: HepG2 Attagene cis-factorial RARE DR5 reporter, mRNA; actives raise or lower the signal. The method in brief:
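Endpoint fitted in both directions relative to DMSO as negative control. It reflects DR5 cis-element reporter mRNA induction in transiently transfected HepG2 cells, measured 24 h after dosing through RT-PCR and fluorescent capillary electrophoresis.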

Test [10] addresses Transcription factor E2F1 (Homo sapiens) (UniProt Q01094). Briefly: ATG_E2F_CIS: Attagene CIS-FACTORIAL HepG2 Assay for human E2F Transcription Factor 1 (AID 2282935). Conditions: HepG2 Attagene cis-reporter, E2F reporter RNA transcripts; actives raise or lower the signal. The method in brief: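 HepG2 cells transiently transfected with multiplexed cis-element reporter units, dosed for 24 h. Reporter mRNA measured by RT-PCR, 6-FAM primer-extension labeling, HpaI digestion and capillary electrophoresis; bidirectional fit versus DMSO baseline.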

Test [11] can be described thus: ATG_E_Box_CIS: Attagene CIS-FACTORIAL HepG2 Assay for human Enhancer Box (E-box) (AID 2282936). Conditions: HepG2 E-box cis-reporter transcription, actives raise or lower the signal. The method in brief: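 HepG2 cells transiently transfected with multiplexed cis-element reporter units sensing endogenous transcription factor activity; 24 h compound exposure. Reporter mRNA measured by RT-PCR, 6-FAM primer extension, HpaI digestion and capillary electrophoresis; bidirectional fit versus DMSO.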

Test [12] can be described thus: ATG_M_61_CIS: Attagene CIS-FACTORIAL HepG2 Assay for M61 Transcription Factor (Internal Marker) (AID 2282937). Conditions: HepG2 Attagene CIS-FACTORIAL M61 internal marker reporter; actives raise or lower the signal. The method in brief: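 Fluorescence from labelled cDNA fragments, separated by capillary electrophoresis, quantifies reporter induction. HepG2 cells bearing transiently transfected cis-promoter MRTUs were incubated with test chemical for 24 h; DMSO defined baseline for gain/loss fitting.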

A short description of test [13]: ATG_EGR_CIS: Attagene CIS-FACTORIAL HepG2 Assay for human Early Growth Response 1 (EGR1) (AID 2282938). Conditions: HepG2 Attagene CIS-FACTORIAL EGR reporter mRNA; actives raise or lower the signal. In outline:
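Cell-based multiplex transcription assay: HepG2 carrying transfected cis-element reporter units, 24 h chemical treatment. Fluorescence from capillary electrophoresis of RT-PCR products gives mRNA levels; fitting is bidirectional relative to DMSO.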

Test [14] in a line: ATG_M_19_CIS: Attagene CIS-FACTORIAL HepG2 Assay for M19 Transcription Factor (Internal Marker) (AID 2282939). Conditions: HepG2 Attagene CIS-FACTORIAL M19 internal marker reporter; actives raise or lower the signal. The method in brief:
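In this multiplexed cell assay, transiently transfected HepG2 reporter units report endogenous transcription-factor activity; after 24 hours of treatment, labelled reporter cDNA fragments are quantified by capillary electrophoresis and fitted bidirectionally against DMSO.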

Test [15] is described as follows: ATG_Ets_CIS: Attagene CIS-FACTORIAL HepG2 Assay for human Erythroblast Transformation Specific (ETS) (AID 2282941). Conditions: HepG2 ETS cis-reporter transcription, actives raise or lower the signal. In outline: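 Human HepG2 hepatoma cells were transiently transfected with promoter-driven reporter constructs and treated for 24 hours. Reporter transcripts were quantified by RT-PCR with fluorescent primer extension; bidirectional curve fitting used DMSO as reference.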

Test [16] addresses Hepatocyte nuclear factor 3-beta (Homo sapiens) (UniProt Q9Y261). Briefly: ATG_FoxA2_CIS: Attagene CIS-FACTORIAL HepG2 Assay for human Forkhead box A2 (FOXA2) (AID 2282942). Conditions: HepG2 cis-reporter transcription factor activity, 24 h; actives raise or lower the signal. In outline:
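In transiently transfected human HepG2 cells, promoter-driven reporter mRNA levels after 24 h chemical exposure are determined via RT-PCR with capillary electrophoresis. DMSO serves as baseline for bidirectional fitting.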

A short description of test [17]: ATG_FoxO_CIS: Attagene CIS-FACTORIAL HepG2 Assay for human Forkhead box O (FoxO) (AID 2282943). Conditions: HepG2 Attagene cis-reporter, FoxO element, mRNA; actives raise or lower the signal. In outline:
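Values reflect reporter mRNA induction or loss in HepG2 cells 24 h post-dosing, fitted bidirectionally with DMSO as negative control and baseline. Detection used RT-PCR and fluorescence capillary electrophoresis.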

Test [18] is described as follows: ATG_GATA_CIS: Attagene CIS-FACTORIAL HepG2 Assay for human GATA Binding Protein (AID 2282944). Conditions: HepG2 GATA cis-element reporter, Attagene multiplex mRNA; actives raise or lower the signal. The method in brief:
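Measures endogenous transcription factor-driven reporter mRNA in HepG2 cells transiently carrying cis-regulated constructs. 24 h dosing; RNA via oligo(dT) reverse transcription, PCR, HpaI digestion, capillary electrophoresis; fitted relative to DMSO.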

Test [19] in a line: ATG_GLI_CIS: Attagene CIS-FACTORIAL HepG2 Assay for human Zinc Finger Protein GLI1 (AID 2282945). Conditions: HepG2, Attagene cis-factorial reporter mRNA, GLI element; actives raise or lower the signal. In outline:
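HepG2 cells transiently transfected with cis-promoter multiplexed reporter units report endogenous transcription factor activity. After 24 h chemical exposure, reporter mRNA was quantified by RT-PCR, 6-FAM labelling, HpaI digestion and capillary electrophoresis, with bidirectional fitting against DMSO.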

For test [20], the target named is Bile acid receptor (Homo sapiens) (UniProt Q96RI1). Put plainly: ATG_IR1_CIS: Attagene CIS-FACTORIAL HepG2 Assay for human Nuclear Receptor Subfamily 1 Group H Member 4 (NR1H4), IR1 submotif (AID 2282946). Conditions: IR1 reporter transcription, actives raise or lower the signal. The method in brief: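 Transient MRTU transfection, HepG2; 24 h dosing; RNA → RT-PCR → 6-FAM primer extension → HpaI digest → capillary electrophoresis fluorescence. Gain/loss of signal fitted relative to DMSO.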
Bile acid receptor (Homo sapiens), sequence (Q96RI1 whole entry, looked up): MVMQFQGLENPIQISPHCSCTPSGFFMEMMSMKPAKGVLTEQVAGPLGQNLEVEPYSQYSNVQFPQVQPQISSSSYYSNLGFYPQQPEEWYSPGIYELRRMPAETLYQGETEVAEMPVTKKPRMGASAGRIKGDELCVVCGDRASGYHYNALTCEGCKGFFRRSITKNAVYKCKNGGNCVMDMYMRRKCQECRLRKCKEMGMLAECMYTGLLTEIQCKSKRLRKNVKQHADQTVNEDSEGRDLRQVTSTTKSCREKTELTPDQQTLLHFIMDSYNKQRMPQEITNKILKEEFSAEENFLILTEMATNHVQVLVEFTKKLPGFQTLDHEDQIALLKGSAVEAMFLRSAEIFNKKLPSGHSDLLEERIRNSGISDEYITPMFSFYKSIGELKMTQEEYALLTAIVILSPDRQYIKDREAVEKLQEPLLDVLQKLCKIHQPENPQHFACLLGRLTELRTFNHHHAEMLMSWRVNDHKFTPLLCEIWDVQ

Transcription factor E2F1 (Homo sapiens), sequence (Q01094 whole entry, looked up): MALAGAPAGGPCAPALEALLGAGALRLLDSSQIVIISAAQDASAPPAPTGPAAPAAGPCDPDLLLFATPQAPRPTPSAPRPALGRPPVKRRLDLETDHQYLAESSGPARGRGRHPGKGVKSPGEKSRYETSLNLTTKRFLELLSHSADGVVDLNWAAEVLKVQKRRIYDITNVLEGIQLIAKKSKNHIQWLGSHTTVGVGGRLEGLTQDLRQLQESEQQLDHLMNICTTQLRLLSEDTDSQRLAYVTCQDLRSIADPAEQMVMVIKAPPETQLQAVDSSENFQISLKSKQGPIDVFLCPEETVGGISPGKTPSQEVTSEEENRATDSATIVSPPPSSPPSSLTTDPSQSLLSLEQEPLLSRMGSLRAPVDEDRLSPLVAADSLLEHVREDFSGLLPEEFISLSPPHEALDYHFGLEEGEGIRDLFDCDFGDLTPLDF
CCAAT/enhancer-binding protein beta (Homo sapiens), sequence (P17676 whole entry, looked up): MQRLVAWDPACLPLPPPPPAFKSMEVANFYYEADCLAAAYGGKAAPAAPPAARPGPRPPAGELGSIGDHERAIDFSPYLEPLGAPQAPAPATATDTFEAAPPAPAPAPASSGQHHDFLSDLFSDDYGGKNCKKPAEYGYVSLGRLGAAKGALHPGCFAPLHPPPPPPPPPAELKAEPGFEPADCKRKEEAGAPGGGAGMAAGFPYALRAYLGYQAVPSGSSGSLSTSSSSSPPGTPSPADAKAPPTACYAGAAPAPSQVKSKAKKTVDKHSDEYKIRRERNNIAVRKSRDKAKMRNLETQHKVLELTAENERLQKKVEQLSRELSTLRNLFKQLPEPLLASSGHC
Hepatocyte nuclear factor 3-beta (Homo sapiens), sequence (Q9Y261 whole entry, looked up): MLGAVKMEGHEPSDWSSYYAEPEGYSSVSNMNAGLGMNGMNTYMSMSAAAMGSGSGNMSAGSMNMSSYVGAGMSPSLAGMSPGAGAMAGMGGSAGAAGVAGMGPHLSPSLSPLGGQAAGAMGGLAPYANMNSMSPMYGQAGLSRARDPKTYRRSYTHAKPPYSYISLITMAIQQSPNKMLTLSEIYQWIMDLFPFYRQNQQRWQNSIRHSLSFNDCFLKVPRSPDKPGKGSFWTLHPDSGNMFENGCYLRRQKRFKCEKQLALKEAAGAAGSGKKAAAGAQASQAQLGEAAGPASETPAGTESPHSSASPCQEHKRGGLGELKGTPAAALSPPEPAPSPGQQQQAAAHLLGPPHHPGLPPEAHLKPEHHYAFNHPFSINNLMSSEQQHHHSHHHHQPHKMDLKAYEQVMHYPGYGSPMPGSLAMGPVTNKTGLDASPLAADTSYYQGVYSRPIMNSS
Retinoic acid receptor alpha (Homo sapiens), sequence (P10276 whole entry, looked up): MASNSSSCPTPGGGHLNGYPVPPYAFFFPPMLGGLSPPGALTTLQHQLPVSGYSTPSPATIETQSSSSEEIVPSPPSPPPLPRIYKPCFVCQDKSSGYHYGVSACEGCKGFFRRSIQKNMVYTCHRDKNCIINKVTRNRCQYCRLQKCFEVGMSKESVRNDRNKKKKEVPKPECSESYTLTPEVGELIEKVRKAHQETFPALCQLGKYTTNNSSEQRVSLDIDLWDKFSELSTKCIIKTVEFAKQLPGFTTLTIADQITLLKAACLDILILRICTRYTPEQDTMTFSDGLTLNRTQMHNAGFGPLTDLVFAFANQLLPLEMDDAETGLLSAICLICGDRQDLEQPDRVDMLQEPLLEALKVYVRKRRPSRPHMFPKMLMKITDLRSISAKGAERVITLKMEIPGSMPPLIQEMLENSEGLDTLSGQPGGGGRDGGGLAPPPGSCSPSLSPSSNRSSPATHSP

For `CC(COc1ccc(Oc2ccccc2)cc1)Oc1ccccn1` (configuration not stated), the call in test [1], in [3], in test [4], in [5], in test [7] and in test [8] was inactive. For the same compound, the call in test [9], in test [10], in test [11], in [12], in test [14] and in [15] was inactive. In addition, the compound was classed as inactive in test [16], in test [17], in test [18], in test [19] and in [20]. Moreover, the AC50 (commonly the concentration at which the activity in the assay is half-maximal) in [2] was 13.4 µM (active); in [6], 19.1 µM (active); in test [13] it was 13.2 µM (active).
`CN(C)[C@@H]1C(=O)C(C(N)=O)=C(O)[C@@]2(O)C(=O)C3=C(O)c4c(O)cccc4[C@@](C)(O)[C@H]3[C@H](O)[C@@H]12`: the result in test [1], in test [2], in [3], in [4], in [5] and in test [6] was inactive. Besides, the outcome in [7], in test [8], in test [10], in test [11], in test [12] and in [13] was inactive. Also, the call in [14], in test [15], in test [16], in [17] and in test [19] was inactive. For the same compound, the half-maximal activity concentration (AC50) in [5] is 66.3 µM (active) and 37.9 µM (active); in test [8], 71.1 µM (active).
For `CCOP(=S)(OCC)Oc1ccc([N+](=O)[O-])cc1`, the outcome in test [1], in test [3], in test [4], in [7], in [8] and in test [9] was inactive. In addition, the compound was called inactive in [10], in test [12], in [13], in [14], in [15] and in test [16]. The compound was called inactive in test [17], in test [18] and in test [19]. For the same compound, the figures for the AC50 in test [2], in test [5] and in [6] were 13.5 µM (active), 30.9 µM (active) and 82.6 µM (active), respectively.
